The panel holds about 83,000 compounds, 20% with a hit somewhere; the sample as a whole holds those more often.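 Plates (96-well) were seeded with cells, treated with compound at one concentration, and incubated for 48 hours before percent growth was determined.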 Calls of active or inactive are those of the source. Rule for the calls: active = growth percent below 10; inactive = the rest.
Experiments:
Experiment in all cases: NCI-60 one-dose screen, 48 h (100 = growth as untreated, 0 = no growth, -100 = all killed)
Conditions in all cases: 10 µM unless noted
NCI-H23 lung = system: NCI-H23 lung
NCI-H226 lung = system: NCI-H226 lung
NCI-H322M lung = system: NCI-H322M lung
HOP-62 NSCLC = system: HOP-62 NSCLC
NCI-H460 lung = system: NCI-H460 lung
HOP-92 NSCLC = system: HOP-92 NSCLC
NCI-H522 lung = system: NCI-H522 lung
A549/ATCC NSCLC = system: A549/ATCC NSCLC
786-0 renal = system: 786-0 renal
COLO 205 colon = system: COLO 205 colon
DU-145 prostate = system: DU-145 prostate
K-562 leukemia = system: K-562 leukemia
MALME-3M melanoma = system: MALME-3M melanoma
MDA-MB-231 breast = system: MDA-MB-231 breast
RXF 393 renal = system: RXF 393 renal
SF-268 CNS = system: SF-268 CNS
SF-539 CNS = system: SF-539 CNS
M14 melanoma = system: M14 melanoma
SF-295 CNS = system: SF-295 CNS
UACC-257 melanoma = system: UACC-257 melanoma

Measured: growth

O=C1/C(=C/c2ccc(Cl)cc2Cl)CN(S(=O)(=O)c2ccccc2)C/C1=C\c1ccc(Cl)cc1Cl
active: NCI-H23 lung -37.6% | NCI-H322M lung -0.804% | HOP-62 NSCLC -2.25% | NCI-H460 lung -24.1% | HOP-92 NSCLC -3.29% | NCI-H522 lung -34.1% | A549/ATCC NSCLC 3.06% | 786-0 renal -81.2% | COLO 205 colon -15.9% | DU-145 prostate 9.52% | K-562 leukemia 0.787% | MDA-MB-231 breast -23.2% | RXF 393 renal -87% | SF-268 CNS 4.96% | SF-539 CNS -54.1%
inactive: NCI-H226 lung 58.3% | MALME-3M melanoma 36.8% | M14 melanoma 20.5%

O=C1Nc2ccccc2C12CC(c1ccc(Cl)cc1)=NN2 (stereo not drawn)
inactive: NCI-H23 lung 101% | NCI-H226 lung 86.6% | NCI-H322M lung 110% | HOP-62 NSCLC 104% | NCI-H460 lung 97.9% | HOP-92 NSCLC 74.3% | NCI-H522 lung 90.1% | A549/ATCC NSCLC 82.2% | 786-0 renal 100% | COLO 205 colon 108% | DU-145 prostate 115% | K-562 leukemia 94.5% | MALME-3M melanoma 105% | MDA-MB-231 breast 89.8% | RXF 393 renal 99.4% | SF-268 CNS 106% | SF-539 CNS 99.2% | M14 melanoma 98.7%

O=S(=O)(NCCCNc1cc(-c2cn(-c3ccccc3)nc2-c2cccc(O)c2)ccn1)c1ccccc1
active: COLO 205 colon -12.1% | K-562 leukemia 1.96% | MDA-MB-231 breast 9.24%
inactive: NCI-H23 lung 65.9% | NCI-H226 lung 41.9% | NCI-H322M lung 60.4% | HOP-62 NSCLC 77.3% | NCI-H460 lung 39% | HOP-92 NSCLC 45.2% | NCI-H522 lung 52.5% | A549/ATCC NSCLC 35.8% | 786-0 renal 13.1% | DU-145 prostate 53.7% | MALME-3M melanoma 37.2% | RXF 393 renal 36.7% | SF-268 CNS 52.8% | SF-295 CNS 11% | M14 melanoma 46.2%

O=S(=O)(NCCCNc1cc(-c2cn(-c3ccccc3)nc2-c2ccccc2)ccn1)c1ccc(C(F)(F)F)cc1
inactive: NCI-H23 lung 58.7% | NCI-H226 lung 54.3% | NCI-H322M lung 66.8% | HOP-62 NSCLC 82% | NCI-H460 lung 50.7% | HOP-92 NSCLC 32.2% | NCI-H522 lung 72.1% | A549/ATCC NSCLC 40.9% | 786-0 renal 29% | COLO 205 colon 33.1% | DU-145 prostate 75.9% | K-562 leukemia 15.8% | MALME-3M melanoma 70% | MDA-MB-231 breast 52.5% | RXF 393 renal 48% | SF-268 CNS 58.2% | SF-295 CNS 38.8% | M14 melanoma 53.1%

CCCCNc1ccc2c3c1cccc3c(=O)n1c3ccccc3nc21
inactive: NCI-H23 lung 60% | NCI-H226 lung 73.7% | NCI-H322M lung 93.5% | HOP-62 NSCLC 81.9% | NCI-H460 lung 48.3% | HOP-92 NSCLC 61.2% | NCI-H522 lung 71.9% | A549/ATCC NSCLC 76.6% | 786-0 renal 102% | COLO 205 colon 85.4% | DU-145 prostate 99.4% | K-562 leukemia 78.8% | MALME-3M melanoma 89.3% | MDA-MB-231 breast 79.8% | RXF 393 renal 104% | SF-268 CNS 101% | SF-539 CNS 103% | M14 melanoma 93.1%

CC1=C(NCCN2CCCC2)C(=O)c2c(OCc3cccc(Cl)c3)cccc2C1=O
active: UACC-257 melanoma -42.4% | M14 melanoma -72.6%
inactive: NCI-H23 lung 81.4% | NCI-H226 lung 94.1% | NCI-H322M lung 75.8% | HOP-62 NSCLC 78.4% | NCI-H460 lung 83.1% | HOP-92 NSCLC 60.6% | NCI-H522 lung 82.9% | A549/ATCC NSCLC 77.2% | 786-0 renal 63.3% | COLO 205 colon 69.7% | DU-145 prostate 89.9% | K-562 leukemia 30.8% | MALME-3M melanoma 53% | MDA-MB-231 breast 62.8% | RXF 393 renal 73.8% | SF-268 CNS 72.8% | SF-295 CNS 56.9%

CS(=O)CCCCCN=C=S (stereo not drawn)
inactive: HOP-92 NSCLC 19.5% | SF-295 CNS 51%
active: NCI-H23 lung 4.24% | NCI-H226 lung -8.26% | NCI-H322M lung 1.21% | HOP-62 NSCLC -7.49% | NCI-H460 lung 0.781% | NCI-H522 lung -25.4% | A549/ATCC NSCLC -0.774% | 786-0 renal 9.82% | COLO 205 colon -51.6% | DU-145 prostate 9.76% | K-562 leukemia -0.259% | MALME-3M melanoma -11.5% | MDA-MB-231 breast 9.17% | RXF 393 renal -34.7% | SF-268 CNS 8.94% | UACC-257 melanoma -6.89% | M14 melanoma 8.73%

O=C(CCCCN1CCOCC1)Nc1ccc(Cn2nnc3c2C(=O)c2nnn(Cc4ccc(NC(=O)CCCCN5CCOCC5)cc4)c2C3=O)cc1
active: NCI-H23 lung -18% | NCI-H226 lung -52.2% | NCI-H322M lung -89.3% | HOP-62 NSCLC -59.1% | NCI-H460 lung -39.8% | HOP-92 NSCLC -40.3% | NCI-H522 lung -68.3% | A549/ATCC NSCLC -68.3% | 786-0 renal -50.5% | COLO 205 colon -78.8% | DU-145 prostate -88.6% | K-562 leukemia 6.24% | MALME-3M melanoma -86% | MDA-MB-231 breast -1.55% | RXF 393 renal -67.4% | SF-268 CNS -35.5% | SF-295 CNS -87.7% | UACC-257 melanoma -77.2% | M14 melanoma -90.3%

COc1cc(OC)c(/C=C/c2cc[n+](C)c3ccccc23)c(OC)c1
active: NCI-H322M lung 6.52% | NCI-H460 lung 4.59% | HOP-92 NSCLC -10.8% | NCI-H522 lung -35.3% | A549/ATCC NSCLC 8.24% | COLO 205 colon -83.9% | K-562 leukemia 7.21% | MALME-3M melanoma 5.28% | SF-295 CNS -48.8% | UACC-257 melanoma -24.7%
inactive: NCI-H23 lung 17.3% | NCI-H226 lung 23.1% | HOP-62 NSCLC 17.1% | 786-0 renal 26.1% | DU-145 prostate 18.5% | MDA-MB-231 breast 22.5% | SF-268 CNS 15.7% | SF-539 CNS 12% | M14 melanoma 36.2%

C=C(CN1CCN(c2cccc(C(F)(F)F)n2)CC1)c1ccc(C(=O)Nc2ccccc2N)cc1
inactive: NCI-H23 lung 35.5% | NCI-H226 lung 84.2% | NCI-H322M lung 45.8% | HOP-62 NSCLC 20.6% | A549/ATCC NSCLC 27.3% | MALME-3M melanoma 20% | MDA-MB-231 breast 33.5% | UACC-257 melanoma 16.6% | M14 melanoma 18.5%
active: NCI-H460 lung 7.02% | HOP-92 NSCLC -12.1% | NCI-H522 lung -45.3% | 786-0 renal 7.8% | COLO 205 colon 1.41% | DU-145 prostate -23.7% | K-562 leukemia 3.45% | RXF 393 renal -19.5% | SF-295 CNS 8.13% | SF-539 CNS 6.53%

C#Cc1nc2ccccc2c(=O)[nH]1
active: NCI-H226 lung -58.8% | HOP-62 NSCLC -6.19% | HOP-92 NSCLC -45.8% | NCI-H522 lung -71.9% | A549/ATCC NSCLC 4.37% | 786-0 renal -64.7% | COLO 205 colon -74.3% | DU-145 prostate -41.8% | K-562 leukemia -24.6% | MALME-3M melanoma -64.2% | MDA-MB-231 breast -57.5% | SF-268 CNS -70.4% | SF-539 CNS -70.1% | UACC-257 melanoma -21.6% | M14 melanoma -11.2%
inactive: NCI-H23 lung 29.9% | NCI-H322M lung 29.5% | NCI-H460 lung 11.1% | SF-295 CNS 41.3%

CC1(C)OCC2OC3(C(=O)O)OC(C)(C)OC3C2O1 (stereo not drawn)
inactive: NCI-H23 lung 102% | NCI-H226 lung 106% | NCI-H322M lung 93% | HOP-62 NSCLC 101% | NCI-H460 lung 110% | HOP-92 NSCLC 116% | NCI-H522 lung 84.6% | A549/ATCC NSCLC 98.1% | 786-0 renal 103% | COLO 205 colon 106% | DU-145 prostate 104% | K-562 leukemia 95.9% | MALME-3M melanoma 104% | MDA-MB-231 breast 107% | SF-268 CNS 101% | SF-295 CNS 97% | SF-539 CNS 108% | UACC-257 melanoma 90% | M14 melanoma 111%

CCCCCCCCCCCCCCCC[N+]1(CC)CCCC1
active: NCI-H23 lung -28.6% | NCI-H226 lung -9.79% | NCI-H322M lung 1.53% | HOP-62 NSCLC -49.7% | NCI-H460 lung -66.8% | HOP-92 NSCLC -29.1% | NCI-H522 lung -73.7% | A549/ATCC NSCLC -63.1% | 786-0 renal -57.7% | COLO 205 colon -90.4% | DU-145 prostate -92.2% | K-562 leukemia -34.9% | MALME-3M melanoma -49.9% | MDA-MB-231 breast -61.6% | SF-268 CNS -57% | SF-295 CNS -70.1% | SF-539 CNS -28.4% | UACC-257 melanoma -46% | M14 melanoma -45%

O=C(NC(Cc1ccccc1)C(=O)CCl)OCc1ccccc1 (stereo not drawn)
active: NCI-H522 lung 6.56%
inactive: NCI-H23 lung 69.4% | NCI-H226 lung 54.4% | NCI-H322M lung 111% | HOP-62 NSCLC 87.1% | NCI-H460 lung 69.6% | HOP-92 NSCLC 73% | A549/ATCC NSCLC 116% | 786-0 renal 79.8% | COLO 205 colon 80.2% | DU-145 prostate 93.5% | K-562 leukemia 13.7% | MALME-3M melanoma 72.4% | MDA-MB-231 breast 73.9% | SF-268 CNS 63.2% | SF-539 CNS 62.4% | UACC-257 melanoma 87.2% | M14 melanoma 80.1%

COc1ccc(/C=N\NC(=O)c2ccncc2)cc1O
inactive: NCI-H23 lung 93.8% | NCI-H226 lung 92.6% | NCI-H322M lung 99.3% | HOP-62 NSCLC 93% | NCI-H460 lung 109% | HOP-92 NSCLC 92.9% | NCI-H522 lung 81.4% | A549/ATCC NSCLC 93.7% | 786-0 renal 93.7% | COLO 205 colon 110% | DU-145 prostate 99.4% | K-562 leukemia 96.4% | MALME-3M melanoma 78.9% | MDA-MB-231 breast 94.8% | SF-268 CNS 99% | SF-295 CNS 92.5% | SF-539 CNS 107% | UACC-257 melanoma 89.1% | M14 melanoma 101%

CCCCCCCCCCCCS(=O)CC(C)O (stereo not drawn)
inactive: NCI-H23 lung 115% | NCI-H226 lung 110% | NCI-H322M lung 119% | HOP-62 NSCLC 96.1% | NCI-H460 lung 111% | HOP-92 NSCLC 90.2% | NCI-H522 lung 95.3% | A549/ATCC NSCLC 93% | 786-0 renal 102% | COLO 205 colon 110% | DU-145 prostate 126% | K-562 leukemia 103% | MALME-3M melanoma 116% | MDA-MB-231 breast 104% | SF-268 CNS 139% | SF-295 CNS 100% | SF-539 CNS 97.2% | UACC-257 melanoma 94.7% | M14 melanoma 107%

Source: PubChem BioAssay (NCI)
